Data on 12 molecules can be found in PubChem BioAssay.

The source made the active and inactive calls. Unless noted, how the calls were made is not given here.

The nature of experiment [1]: HepG2 liver cancer cell viability effects, profiling panel, resazurin fluorescence, 24 h, PK04 Diversity Set (AID 1172). Further: test concentration not given here. To be noted: higher = more signal.
Experiment [2] in a line: basal S. cerevisiae growth modulation, no modifier, primary screen, OD600, strain BY4716, 24 h, basal condition (AID 1173). The note with it: OD600, 24 h, higher = more signal, called active from +8 up or from −8 down.
The nature of experiment [3]: MM1S myeloma cell viability, profiling panel, resazurin fluorescence, basal, 24 h, PK04 Diversity Set (AID 1174).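 Further: MM1S multiple myeloma cell line; test concentration not given here.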 The note with it: higher = more signal, called active from +8 up or from −8 down.
Experiment [4] concerns the target Dihydroorotate dehydrogenase (quinone), mitochondrial (Plasmodium falciparum (isolate 3D7)) (UniProt Q08210). In words: PfDHODH enzyme inhibitors, primary screen, biochemical, C-terminal His tag, absorbance 600 nm (AID 1175).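 Further: recombinant parasite enzyme with a five histidine tag at its C terminus; test concentration not given here.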 To be noted: DCIP absorbance 600 nm, higher = more signal, called active from +8 up or from −8 down.
A short description of experiment [5]: P. aeruginosa biofilm formation inhibitors, primary screen, strain PAO1, LB-PBS medium, absorbance 600 nm (AID 1176). Further: test concentration not given here. The note with it: P. aeruginosa PAO1 growth/biofilm, A600, 12 h; higher = more signal.
Experiment [6] can be described thus: S. cerevisiae RM11-1a growth modifiers, primary screen, strain RM11-1a, OD600, basal, 24 h (AID 1177).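 Further: cultures grown under basal conditions with no added stressor; test concentration not given here.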 The note with it: OD600, 24 h, higher = more signal, called active from +8 up or from −8 down.
Experiment [7] is described as follows: E. coli acrAB mutant growth effects, primary screen, E. coli filamentation inducers, strain DRC39, OD650, 24 h (AID 1178).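 Further: growth measured as culture turbidity by optical density at 650 nm; test concentration not given here.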 The note with it: higher = more signal, called active from +8 up or from −8 down.
A short description of experiment [8]: E. coli acrAB mutant growth effects, primary screen, E. coli filamentation inducers, strain DRC39, OD650, 48 h (AID 1179).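 Further: screen aims at cell division blockers that make cells filament.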 To be noted: E. coli DRC39 delta-acrAB growth, higher = more signal, called active from +8 up or from −8 down.
Experiment [9] in a line: RPMI8226 myeloma cell viability, profiling panel, resazurin fluorescence, basal, 24 h, PK04 Diversity Set (AID 1180).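 Further: RPMI8826 multiple myeloma cell line at 5000 cells per well; test concentration not given here.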 To be noted: higher = more signal. On the technique in general: Resazurin is reduced to fluorescent resorufin, in cell work by metabolically active cells.
Experiment [10] deals with E3 ubiquitin-protein ligase XIAP (Homo sapiens) (UniProt P98170). Description: XIAP binders, primary screen, biophysical, small-molecule microarray, fluorescence 635 nm (AID 1181).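 Further: score merges 667 nm emission and signal to noise over triplicate slides.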 The note with it: small-molecule microarray binding, higher = more signal.
E3 ubiquitin-protein ligase XIAP (Homo sapiens), sequence (P98170 whole entry, looked up): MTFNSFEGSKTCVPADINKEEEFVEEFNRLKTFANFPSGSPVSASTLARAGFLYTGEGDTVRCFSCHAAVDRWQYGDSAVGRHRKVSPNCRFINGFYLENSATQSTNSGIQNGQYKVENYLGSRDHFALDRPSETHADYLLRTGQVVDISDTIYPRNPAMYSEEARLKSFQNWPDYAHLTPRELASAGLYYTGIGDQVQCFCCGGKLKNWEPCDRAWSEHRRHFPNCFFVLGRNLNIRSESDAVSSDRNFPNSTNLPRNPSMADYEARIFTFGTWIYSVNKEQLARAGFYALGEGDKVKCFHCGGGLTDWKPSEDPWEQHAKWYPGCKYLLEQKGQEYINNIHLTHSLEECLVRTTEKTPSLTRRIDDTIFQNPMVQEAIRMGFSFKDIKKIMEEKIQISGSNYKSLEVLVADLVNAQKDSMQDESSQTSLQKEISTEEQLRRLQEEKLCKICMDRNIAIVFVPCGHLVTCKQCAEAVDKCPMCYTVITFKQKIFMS

Dihydroorotate dehydrogenase (quinone), mitochondrial (Plasmodium falciparum (isolate 3D7)), sequence (Q08210 whole entry, looked up): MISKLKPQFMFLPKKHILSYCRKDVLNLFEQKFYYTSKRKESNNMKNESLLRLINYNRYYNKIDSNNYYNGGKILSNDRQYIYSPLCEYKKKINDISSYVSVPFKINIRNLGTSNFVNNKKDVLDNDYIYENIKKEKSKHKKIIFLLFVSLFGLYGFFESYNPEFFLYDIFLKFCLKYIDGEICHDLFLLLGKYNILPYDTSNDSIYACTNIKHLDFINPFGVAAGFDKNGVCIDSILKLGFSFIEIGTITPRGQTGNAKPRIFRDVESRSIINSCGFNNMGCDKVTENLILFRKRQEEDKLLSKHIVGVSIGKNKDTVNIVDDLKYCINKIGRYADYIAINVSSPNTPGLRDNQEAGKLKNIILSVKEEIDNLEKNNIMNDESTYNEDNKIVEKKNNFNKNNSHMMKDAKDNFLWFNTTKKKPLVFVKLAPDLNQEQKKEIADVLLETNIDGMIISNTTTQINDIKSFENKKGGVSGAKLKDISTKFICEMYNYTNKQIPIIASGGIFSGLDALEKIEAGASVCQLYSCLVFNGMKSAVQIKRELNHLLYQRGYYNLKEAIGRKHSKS

Turning to `COC(=O)[C@@]1(Cc2ccc(F)cc2)[C@H]2c3cc(C(=O)N(C)C)n(CCc4ccc(O)c(OC)c4)c3C[C@H]2CN1C(=O)c1ccccc1`, the z-score in [1] was -0.275; in experiment [2], 0.358 (inactive); in experiment [3] it was -0.0883 (inactive); in [5] it was -0.263 (inactive); in experiment [6] it was 0.898 (inactive); in experiment [7], -0.952 (inactive). Further, the values for the z-score in experiment [8] and in experiment [9] were -0.574 (inactive) and 0.28, respectively. The composite z-score in experiment [4] is 0.124 (inactive); in experiment [10], -0.196.

Turning to `O=C1O[C@H](c2ccccc2)[C@H](c2ccccc2)N2[C@H]1[C@@H](C(=O)N1CCN(c3ncccn3)CC1)[C@]1(C(=O)Nc3ccc(C#CC4(O)CCCCCC4)cc31)[C@H]2c1ccc(OCCO)cc1`, the z-score in experiment [1] is 0.204; in experiment [2], 1.82 (inactive); in [3], -0.484 (inactive); in experiment [5] it was 3.52 (inactive); in experiment [6], 3.34 (inactive); in [7], -0.427 (inactive). Moreover, the z-score in [8] is -0.0689 (inactive); in experiment [9], 0.478. Further, the composite z-score is -0.884 (inactive) in experiment [4] and 0.258 in [10].

Consider `O=C1OCCC/C=C\[C@H]2OC34C=CCN(CCN5CCOCC5)C(=O)[C@H]3N(CCCCCCO)C(=O)[C@@H]4C12` (stereo not given in full), for which the z-score is 0.287 in experiment [1]; -0.549 (inactive) in experiment [2]; 0.828 (inactive) in experiment [3]; 0.0251 (inactive) in experiment [5]; -1.06 (inactive) in experiment [6]; 0.251 (inactive) in experiment [7]. Moreover, the z-score in [8] was 0.547 (inactive); in [9] it was 0.56. The composite z-score was -1.38 (inactive) in experiment [4] and 0.122 in [10].

As to `C=CCOC(=O)[C@H]1[C@@H]2C(=O)O[C@@H](c3ccccc3)[C@@H](c3ccccc3)N2[C@@H](c2ccc(OCCOC(=O)[C@@H]3C[C@@H]4C(=O)N[C@@H](CCCCNC(C)=O)C(=O)N4[C@@H]3c3ccc(O)cc3)cc2)[C@]12C(=O)Nc1ccc(I)cc12`, the z-score in experiment [1] is -0.634; in experiment [2], 1.46 (inactive); in [3], -1.77 (inactive); in experiment [5], 1.55 (inactive); in [6], 0.925 (inactive); in experiment [7] it was -0.508 (inactive). Besides, the values for the z-score in experiment [8] and in experiment [9] were -1.25 (inactive) and -0.533, respectively. The composite z-score in [4] was 0.158 (inactive); in experiment [10], 0.026.

Consider `Cc1ccc(S[C@]2(C(=O)O)CC(=O)N(Cc3cc(C(F)(F)F)cc(C(F)(F)F)c3)[C@@H]2c2ccc(CO)cc2)cc1`, for which the z-score in experiment [1] was -0.403; in experiment [2] it was -0.54 (inactive); in experiment [3], -0.543 (inactive); in [5], 0.761 (inactive); in experiment [6], 0.988 (inactive); in experiment [7], -0.296 (inactive). The z-score in [8] is -0.526 (inactive); in experiment [9], -0.278. In addition, the composite z-score is -0.254 (inactive) in [4] and -0.053 in [10].

As to `CCCC[C@@H]1C[C@H]1[C@@H](NC(=O)c1cccs1)c1ccc(C(F)(F)F)cc1`, the z-score was -0.117 in experiment [1]; 1.95 (inactive) in [2]; -0.6 (inactive) in [3]; 0.771 (inactive) in experiment [5]; 1.83 (inactive) in [6]; -0.82 (inactive) in [7]. The z-score in experiment [8] was -0.734 (inactive); in [9], -0.601. Besides, the composite z-score in experiment [4] was 0.322 (inactive); in experiment [10], 0.0408.

`COc1ccccc1CN1C(=O)c2ccccc2[C@](Cc2ccccc2I)(C(=O)NCC(F)(F)F)[C@@H]1c1ccc(CO)cc1`: the z-score was -0.569 in [1]; -1.28 (inactive) in experiment [2]; -0.142 (inactive) in [3]; 0.457 (inactive) in experiment [5]; 0.648 (inactive) in experiment [6]; -0.496 (inactive) in experiment [7]. The z-score in experiment [8] was -0.613 (inactive); in experiment [9], 0.17. Besides, the composite z-score in [4] is -0.673 (inactive); in experiment [10], 0.0264.

On to `CCCCN1CC=CC23O[C@@H]4/C=C\CCC(C)OC(=O)C4[C@H]2C(=O)N(C(CO)C(C)C)[C@@H]3C1=O` (stereo not given in full), for which the z-score in experiment [1] was 0.229; in [2], 0.844 (inactive); in experiment [3], 0.382 (inactive); in [5], 0.991 (inactive); in experiment [6] it was 0.164 (inactive); in experiment [7], 0.375 (inactive). The z-score is 0.156 (inactive) in experiment [8] and -0.0048 in experiment [9]. Besides, the composite z-score is -1.29 (inactive) in [4] and 0.48 in experiment [10].

Consider `COC(=O)c1cn(C[C@@H](Cc2ccccc2)NC(=O)N[C@H](CO)CCc2oc(C(C)=O)c(C(=O)OC)c2C(=O)OC)nn1`, for which the z-score in experiment [1] was 0.0852; in experiment [2] it was -1.3 (inactive); in [3], 0.438 (inactive); in experiment [5] it was -0.227 (inactive); in experiment [6], -0.504 (inactive); in experiment [7], 1.3 (inactive). Also, the z-score is 0.604 (inactive) in experiment [8] and -0.181 in [9]. The composite z-score in [4] was 0.223 (inactive); in experiment [10] it was -0.02.

With `NC(N)=NCCCn1cc(CNC(=O)[C@@H](N)Cc2ccccc2)nn1`, the z-score in experiment [1] was -0.686; in experiment [2] it was -0.85 (inactive); in experiment [3], -0.433 (inactive); in [5], -0.264 (inactive); in [6] it was -0.297 (inactive); in [7], 0.19 (inactive). The z-score in experiment [8] was -0.0439 (inactive); in experiment [9], -0.68. Besides, the composite z-score is -2.75 (inactive) in experiment [4] and 0.012 in [10].

Consider `[N-]=[N+]=NCc1ccccc1[C@H]1OC(c2ccc(OCCCO)cc2)=N[C@@]1(CCS(=O)(=O)c1ccccc1)C(=O)N1CCCCC1`, for which the z-score in [1] was -0.0145; in [2], 0.285 (inactive); in experiment [3], -1.55 (inactive); in experiment [5], 0.659 (inactive); in experiment [6], 1.77 (inactive); in experiment [7], -0.132 (inactive). The results for the z-score in experiment [8] and in [9] were -0.846 (inactive) and -0.661, respectively. Moreover, the figures for the composite z-score in [4] and in experiment [10] were 0.716 (inactive) and 0.0593, respectively.

Take `COC(=O)c1c(CC[C@@H](CO)NC(=O)N2CCC[C@H]2Cn2cc(Cc3ccccc3)nn2)oc(C(C)=O)c1C(=O)OC`: the z-score in [1] was 0.448; in experiment [2], -1.36 (inactive); in experiment [3] it was -0.362 (inactive); in experiment [5], -1.27 (inactive); in experiment [6], -0.245 (inactive); in [7], 0.745 (inactive). Besides, the z-score was 0.312 (inactive) in [8] and -0.394 in experiment [9]. The composite z-score in [4] was -0.378 (inactive); in experiment [10], 0.
